# High-throughput results deposited in PubChem by National Center for Advancing Translational Sciences (NCATS).
# An excerpt weighted towards active compounds, which were near 4.7% of everything screened.
# D1 ag – agonists of human D1 dopamine receptor | P21728 | HEK293 T-REx D1 cells, calcium flux, agonist mode | activation, % at 2 µM | actives 1% (n = 360,000); also: 0% is about no effect
# Target sequence (P21728 whole entry, looked up): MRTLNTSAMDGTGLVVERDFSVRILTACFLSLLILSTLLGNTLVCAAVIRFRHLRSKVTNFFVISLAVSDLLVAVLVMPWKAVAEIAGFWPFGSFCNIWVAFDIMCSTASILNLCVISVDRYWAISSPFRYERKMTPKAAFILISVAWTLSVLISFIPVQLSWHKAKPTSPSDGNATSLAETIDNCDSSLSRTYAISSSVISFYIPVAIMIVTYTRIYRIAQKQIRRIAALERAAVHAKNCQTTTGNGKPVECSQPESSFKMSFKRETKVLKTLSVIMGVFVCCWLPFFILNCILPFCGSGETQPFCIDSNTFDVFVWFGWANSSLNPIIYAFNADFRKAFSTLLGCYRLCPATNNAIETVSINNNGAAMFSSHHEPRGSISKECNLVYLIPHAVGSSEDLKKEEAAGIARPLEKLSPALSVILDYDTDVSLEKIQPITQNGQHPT
#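 Tetracycline-induced HEK293 TREx D1 cells, force-coupled to calcium signalling, were dye-loaded with a no-wash calcium kit. Compound was pin-added after a 10 s baseline. Fluorescence was read kinetically at 1 cycle/s for 180 s, with calcium rises flagged as agonism.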
# TRHR ag – TRH receptor (human) agonism | TRHR cells, calcium flux fluo-8, FDSS agonist mode | activation, % at 2 µM | actives 0.18% (n = 360,000) | AID 493084; also: 0% is about no effect
#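 TRHR-expressing cells loaded with fluo-8 calcium dye; 23 nL library compound pin-transferred, kinetic FDSS fluorescence (Ex 480/Em 530) recorded about 180 s for agonist-induced calcium release, before a 10 nM TRH EC20 addition for potentiator mode.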
# D1 antag – blocks dopamine activation of the human D1 receptor | P21728 | actives 3.2% (n = 360,000) | HEK293 TREx D1 cells, calcium flux, dopamine EC80; stronger effect = lower value | activity change, negative = inhibition, % at 10 µM; in the data active = activity change below about -30%; also: % is scaled to controls: 0 for no effect and ±100 for the full control effect
#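 Tetracycline-induced HEK293 Trex D1 cells, force-coupled to calcium, dye-loaded; compounds added and read 180 s, then EC80 dopamine added and calcium flux tracked kinetically another 180 s.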
# D1 potentiator – enhances dopamine response at the human D1 receptor | P21728 | HEK293 TREx D1 cells, calcium flux, dopamine EC20 potentiation | potentiation, % at 10 µM | actives 0.036% (n = 360,000) | AID 504651; in the data active = potentiation above about 30%; also: 0% is about no effect
# TRHR PAM – TRH receptor (human) allosteric enhancement; P34981; TRHR cells, fluo-8 calcium fluorescence, EC20 TRH enhancement; enhancement, % at 2 µM; actives 0.66% (n = 360,000); in the data active = enhancement above about 30%; also: 0% is about no effect
#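 Enhancer read-out: after compound pinning and an initial kinetic agonist-mode read, an EC20 of TRH (10 nM final) was injected and fluo-8 calcium signal (Ex 480/Em 530) followed at 1 s/cycle for 100 cycles in TRHR-expressing cells.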
# * hit, by the source's call; . = not tested or not shown; ! = not active in a repeat. Rule as the data show it, unless noted: active = activation above about 30%; inactive = the rest.
SMILES,D1 ag,TRHR ag,D1 antag,D1 potentiator,TRHR PAM
NC(=Nc1ccccc1)Nc1ccccc1,89.9*,95.6*,-26.5,-1.2,6.6
Clc1ccc(-c2nnc3n2CCCCS3)cc1,0.9,0.2,-6.5,-3.1,-1.0
COc1ccc(-c2noc(N3CCC(C(=O)N4CCN(c5ccccc5F)CC4)CC3)n2)cc1,-0.4,-0.1,-3.2,2.4,10.4
CCc1ccc(CNC(=O)c2cnc3sc(N4CCCCC4)nn3c2=O)cc1,1.9,-0.4,19.8,-1.2,3.0
COC(=O)c1ccc(-c2noc(CN(C)Cc3ccncc3C)n2)cc1,16.9,0.6,-41.2*,-3.5,-0.9
CCc1ccc(OCC(=O)NCc2nc(-c3cccc(C)c3)no2)c(Br)c1,38.1*,-0.7,8.5,-1.9,17.8
O=C(Nc1ccccc1N1CCN(C(=O)c2ccccc2)CC1)c1ccc(Br)o1,1.8,-0.2,2.8,-6.0,-8.0
Oc1ccccc1C1=Nc2ncnn2C(c2ccc(F)cc2)C1 (stereo not drawn),-0.2,-0.4,-41.9*,-4.9,-0.5
CCn1cc(C(=O)NCCc2ccc(OC)c(OC)c2)c(=O)c2cc(S(=O)(=O)N3CCOCC3)ccc21,0.5,-2.0,-1.0,-4.2,2.5
COC(=O)c1ccc(-n2nnnc2SCC(=O)N2CCCCC2)cc1,5.4,-0.4,-30.2*,-4.1,5.5
COc1ccc(CNCCC(c2ccc(F)cc2)c2ccc(OC)cc2)cc1 (stereo not drawn),34.2*,1.1,4.3,-4.8,8.5
NC(=O)c1nsc(C(=O)N(c2ccc3c(c2)OCO3)C(C(=O)NCC2CCCO2)c2ccc(F)cc2)c1N (stereo not drawn),-0.9,0.3,-77.0*,-9.2,8.5
O=C(c1ccc(Cl)cc1)N1CCCC(C(=O)N2CCCCC2)C1 (stereo not drawn),2.5,0.0,16.4,-4.2,-3.7
COc1ccccc1CNC(=O)CNC(=O)c1ccc(Br)o1,0.3,-0.1,-6.1,-4.6,-1.6
CC(C)(C)c1ccc(C2SCC(=O)N2c2cccc(C(=O)O)c2)cc1 (stereo not drawn),2.5,0.0,-33.4*,-6.8,-3.8
CCCC(=O)NCCc1nc2ccccc2n1CC(=O)c1ccccc1,0.5,-0.1,-11.9,-0.6,-1.6
Cc1cc(-c2ccc(C)c(S(=O)(=O)NCCCN3CCN(c4ccccc4)CC3)c2)on1,9.6,-0.4,-77.3*,-18.9,-3.4
CC1CCCC(NC(=O)COC(=O)c2ccccc2Sc2ccccc2C#N)C1C (stereo not drawn),2.8,-0.2,1.2,-3.9,30.2*
CCS(=O)(=O)c1nc(S(=O)(=O)c2ccc(C)cc2)c(N2CCC(C)CC2)s1,4.3,-0.4,-36.1*,-6.9,-1.8
Cc1c(C)n(Cc2ccccc2)c2ccc(C(=O)OCCN(C)C)cc12,56.8*,23.2,-24.7,-4.0,5.5
COc1ccc(-c2cn3nc(SCC(=O)Nc4ccccc4F)ccc3n2)cc1,0.9,-0.6,-0.9,1.9,-10.6
O=C(NCCCN1CCN(c2ccccc2F)CC1)c1sc2ncccc2c1-n1cccc1,-0.6,-0.5,-38.2*,-5.3,1.3
Cc1ccc(C(=O)/C=C/c2cc(Br)cc(Br)c2O)o1,43.2*,12.8,-5.0,-3.0,-1.7
COc1cccc(/C=N/NC(=O)c2[nH]c(C)c(C(=O)N/N=C/c3cccc(OC)c3O)c2C)c1O,-0.5,0.6,-77.3*,-7.5,-4.3
Cc1nc2ccccc2n1CC(O)COC1CCCCC1 (stereo not drawn),5.4,0.3,-71.8*,-10.8,-21.5
SMILES,D1 ag,TRHR ag,D1 antag,D1 potentiator,TRHR PAM
CN(c1ccccc1)S(=O)(=O)c1ccc(NC(=O)c2cc(=O)c3ccccc3o2)cc1,2.9,0.6,-1.9,-2.1,23.5
COc1ccc(-c2[nH]ncc2C(=O)NCc2ccc(F)cc2)cc1,-0.3,-0.3,-1.2,-5.1,-1.9
CCC(=O)N1CCc2cc(Br)cc(S(=O)(=O)CCC(=O)NCc3ccc(C)cc3)c21,2.7,-0.2,1.2,0.2,9.7
COc1ccc(Cl)cc1NC(=O)CSc1nc2c([nH]c3ccccc32)c(=O)n1-c1ccccc1,0.3,0.4,5.7,-3.0,-2.6
COc1ccc(CNC(=O)CCc2c(C)c3cc4c(C)c(C)oc4cc3oc2=O)cc1,-0.2,-2.2,-35.9*,-1.2,-1.3
CC(=O)NC1CCCN(O)C(=O)/C=C(\C)CCOC(=O)C(NC(C)=O)CCCN(O)C(=O)/C=C(\C)CCOC(=O)C(NC(C)=O)CCCN(O)C(=O)/C=C(\C)CCOC1=O (stereo not drawn),-3.5,0.4,11.1,-0.5,35.6*
Cc1ccc2nc(CSc3nnc(NC(=O)COc4ccccc4)s3)cc(=O)n2c1,2.8,-0.2,1.8,-0.4,-1.1
Cn1c(=O)c2sccc2n2c(CCC(=O)N3CCN(c4cccc(Cl)c4)CC3)nnc12,-0.9,-0.8,7.4,-1.2,11.7
Cc1cc(C)n(CCc2nc3c4ccccc4nc(SCc4ccc(Cl)cc4)n3n2)n1,0.6,0.1,2.8,10.3,-5.0
CCCCSc1nc2c(c(C(F)(F)F)c1C#N)CCC2,-0.6,0.2,13.1,-3.6,0.3
COC(=O)Nc1sc(C)nc1-c1ccccc1,.,-0.1,.,.,-4.3
CC1CN(C2CCN(C(=O)c3ccccc3)CC2)CC(C)O1 (stereo not drawn),1.0,0.2,-31.2*,-1.1,17.3
CC(=O)c1c(C)[nH]c(C(=O)Nc2cccc(S(=O)(=O)N3CCOCC3)c2)c1C,1.6,0.7,3.9,-4.8,6.9
O=C(CSc1nnc(-c2cccc(Cl)c2)o1)N1CCc2ccccc21,0.0,0.6,0.2,-1.1,-2.1
COc1cc(CN(C(=O)c2ccccc2)c2ccccn2)cc(OC)c1OC,1.9,0.1,-5.2,0.3,-1.5
COc1ccc(C2(CNC(=O)C(=O)Nc3ccc(F)cc3)CCCC2)cc1OC,-1.4,1.0,5.9,-1.2,31.6*
COc1ccccc1N1CCN(C(=O)CCNS(=O)(=O)c2cc(Br)cnc2N)CC1,7.9,-0.4,-4.5,0.2,-4.7
Cc1cc(C)cc(NC(=O)CN2C(=O)c3ccccc3Sc3ccc(C(=O)N4CCCC4)cc32)c1,2.5,-0.3,11.0,1.2,32.7*
CCN(CC)S(=O)(=O)c1ccc2nc(CCl)[nH]c2c1,1.3,0.3,-12.1,-4.8,-0.4
COc1ccc(-c2nc(SCC(=O)Nc3ccc4c(c3)OCO4)c(-c3ccc(F)cc3)[nH]2)cc1OC,3.5,-1.2,-35.5*,-3.2,-0.8
Cc1nn(-c2ccccc2)c(Cl)c1/C=N/Nc1ccc(S(=O)(=O)Nc2ccccc2C(=O)O)cc1[N+](=O)[O-],1.4,0.1,-31.7*,0.3,-4.4
COc1ccc(C(CNC(=O)CCC(=O)c2ccc(C)s2)N2CCOCC2)cc1 (stereo not drawn),0.2,0.7,0.2,0.9,4.3
Cc1nc2ccc(NC(=O)c3ccccc3)cc2s1,0.3,0.0,9.3,1.8,-0.3
COc1ccc(NC(C)=O)cc1NC(=O)c1cccc(S(=O)(=O)N2CCc3ccccc32)c1,0.0,-1.1,-31.9*,-4.0,8.6
CCN(CC)c1ccc(N)cc1S(=O)(=O)Nc1ccc(OC)cc1,0.8,-0.5,0.8,-6.1,-0.9
